Screens from PubChem.
KB-3-1 cytotox – KB-3-1 parental cell cytotoxicity; KB-3-1 viability, CellTiter-Glo ATP luminescence, 72 h; Potency, µM (doses to about 46.1 µM), usual class: cytotoxic; actives 1.4% (n = 400,000); note: nearly all actives have a fitted effect of over 60% in size
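Cytotoxicity in the drug-sensitive parental line KB-3-1 was scored as loss of CellTiter-Glo luminescence following 72 h incubation with compound. Values come from curve fitting of normalized concentration-response data.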
MCF10A rereplic – induces DNA re-replication in MCF 10a normal breast cells; MCF 10A DNA re-replication, Hoechst nuclear intensity, 48 h; AID 624296; Potency, µM (highest dose often 46.1 µM), actives largely listed as activators; actives 2.9% (n = 350,000); note: nearly all actives have a fitted effect of over 50% in size
ELG1 DNA repair – ELG1-dependent DNA repair inhibition. HEK293T ELG1-luciferase reporter, luminescence, 16 h; DNA damage induced by 5-fluorouridine. Potency, µM (highest dose often 46.1 µM), hits mostly inhibitors. actives 2.3% (n = 330,000); note: nearly all actives have a fitted effect of over 55% in size
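HEK293T cells expressing luciferase-tagged ELG1 (2,000/well) received 5-Fluorouridine plus compound or DMSO for 16 hr at 37 °C. Luciferase was read by ONE-Glo luminescence after 30 min at room temperature.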
SW480 rerep – inducers of DNA re-replication in SW480 colon cancer cells; AID 624297; Potency, µM (doses to about 46.1 µM), most hits filed as activators; SW480 DNA re-replication, Hoechst DNA content imaging, 48 h; actives 1.8% (n = 340,000); note: nearly all actives have a fitted effect of over 55% in size
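DNA re-replication was detected as more nuclei of elevated Hoechst intensity after 48 hr exposure to compound (23 nL pinned per well of 250 cells).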
KB-V1 cytotox – kills drug-selected multidrug resistant KB-V1 cells | KB-V1 MDR cells viability, CellTiter-Glo, 72 h | Potency, µM (top dose mostly 46.1 µM), actives largely listed as cytotoxic | actives 3.4% (n = 400,000); note: nearly all actives have a fitted effect of over 60% in size
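KB-V1 cells (P-gp-expressing MDR subline of KB-3-1) in phenol-red-free DMEM with 10% FBS were exposed to library compounds over a concentration series for 72 h at 37 degrees C. Viability read by CellTiter-Glo luminescence; concentration-effect curves fitted after normalization.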
Large screens that a line does not name were inactive. Shown are actives, neighbours in structure and some others; about 8.1% of the full set was active somewhere. Calls come from the whole dose curve; as a rule, active = well fitted curve in the direction sought with a large enough effect; inconclusive = small, poorly fitted or top-dose-only effect, or another doubt; inactive = no such curve, though single readings can be large; an effect the other way counts as inactive or inconclusive.

NC(=O)c1ccc[n+](CC(=O)c2cccc([N+](=O)[O-])c2)c1	none
COc1ccc(Oc2cnc3ccccc3n2)cc1	none
COc1ccc(S(N)(=O)=O)cc1C(=O)OCC(=O)N1c2ccccc2NC(=O)C1(C)C	none
O=S(=O)(c1cccc(-c2nc3ccccc3s2)c1)N1CCCC1	KB-3-1 cytotox inconclusive, KB-V1 cytotox 15µM
O=C(NCc1ccccn1)c1ccc(Cn2cc(C(F)(F)F)ccc2=O)cc1	none
CCCS(=O)(=O)c1c(S(=O)(=O)CCC)c2cc(-c3ccncc3)ccn2c1C(=O)OC	MCF10A rereplic 23µM, ELG1 DNA repair inconclusive, SW480 rerep 18µM
CCOC(=O)c1c(NC(=O)N/N=C/c2ccc(O)c(OC)c2)sc(C(C)=O)c1C	ELG1 DNA repair 4.6µM (no result: KB-3-1 cytotox, MCF10A rereplic, SW480 rerep, KB-V1 cytotox)
CCCNC(=O)c1ccc(N2CCC3(CC2)CC(c2ccccc2)=NO3)c(NC(=O)c2ccccc2)c1	ELG1 DNA repair 6.5µM
Cc1ccc(S(=O)(=O)Nc2ccc3c(c2)nc(CCN2CCN(c4ccccn4)CC2)n3C)cc1	SW480 rerep 1µM
COc1cc(F)c(C2=CC(=O)C[C@H](c3ccc4c(c3)OCO4)C2)cc1F	ELG1 DNA repair 16.4µM
COc1cc2ncnc(NCCc3ccccc3)c2cc1OC	KB-3-1 cytotox inconclusive, ELG1 DNA repair inconclusive, KB-V1 cytotox inconclusive
Cc1ccc(S(=O)(=O)NCC(=O)OCc2ccccc2)cc1	none
COc1ccc(C(CNC(=O)Cn2[nH]c(=O)c3ccccc3c2=O)N2CCCC2)cc1 (stereo unspecified)	none
CCCOc1ccc2ccccc2c1/C=N/n1c(C)nnc1-n1nc(C)cc1C	KB-3-1 cytotox 5.2µM, MCF10A rereplic 10µM, ELG1 DNA repair inconclusive, SW480 rerep 21µM, KB-V1 cytotox 5.8µM
N=c1oc2cc(O)ccc2cc1C(=O)Nc1nc2ccccc2s1	MCF10A rereplic 8.2µM, ELG1 DNA repair inconclusive, SW480 rerep 2.9µM
CCOC(=S)SCC(=O)N1CCc2cc(OC)c(OC)cc2C1C1C(=O)CC(C)(C)CC1=O (stereo unspecified)	MCF10A rereplic inconclusive
N#Cc1ccc(-c2cccnc2)nc1SCC(=O)c1ccccc1	MCF10A rereplic inconclusive, ELG1 DNA repair inconclusive, SW480 rerep inconclusive
CCN(c1ccccc1)S(=O)(=O)c1ccc(N2CCN(c3ccc(O)cc3)CC2)nc1	KB-3-1 cytotox inconclusive, MCF10A rereplic 18µM, ELG1 DNA repair inconclusive, SW480 rerep inconclusive
COc1ccc(N2CC(C(=O)Nc3ccccc3C(=O)NCc3ccco3)CC2=O)cc1 (stereo unspecified)	ELG1 DNA repair inconclusive
OC[C@@H]1[C@@H](c2ccc(Cl)cc2)C(c2ccccc2)=NN1c1ccccc1	MCF10A rereplic 2.06µM, SW480 rerep 23.1µM
CN(C(=O)/C=C/c1ccc2c(c1)OCO2)c1ccccc1	ELG1 DNA repair inconclusive, KB-V1 cytotox inconclusive
O=c1[nH]c2cc3ccccc3cc2nc1-c1nnnn1C1CCCC1	KB-3-1 cytotox 5.8µM (no result: MCF10A rereplic, ELG1 DNA repair, SW480 rerep)
COc1ccc(-n2c(=O)c3ccc(C(=O)NCc4ccc(C)cc4)cc3n(Cc3ccc(C)cc3)c2=O)cc1	none (no result: MCF10A rereplic, ELG1 DNA repair, SW480 rerep)
CN(C(=O)c1ccc(NC(=O)Cc2cccc(NC(=O)C3CCN(C(=O)C4CC4)CC3)c2)cc1)C1CCCC1	MCF10A rereplic inconclusive
Nc1nc2nc(-c3ccc(OCc4ccccc4)cc3)cc(C(F)(F)F)n2n1	MCF10A rereplic inconclusive, SW480 rerep inconclusive
Cc1ccc(/C=N/NC(=O)CN(Cc2ccccc2)S(=O)(=O)c2ccc3c(c2)OCCO3)cc1	ELG1 DNA repair inconclusive, SW480 rerep inconclusive, KB-V1 cytotox 5.8µM
CCC(C)(C(=O)NC1CCCCC1)N(CC1CCCO1)C(=O)CNC(=O)c1ccccc1 (stereo unspecified)	KB-V1 cytotox inconclusive
COc1cccc(/C=C/c2nc(C#N)c(NCC(C)C)o2)c1	KB-3-1 cytotox inconclusive, MCF10A rereplic 3.3µM, ELG1 DNA repair inconclusive, SW480 rerep 21µM, KB-V1 cytotox inconclusive
Cc1cc(-c2n[nH]c(=S)n2/N=C/C(Cl)=C/c2ccccc2)n[nH]1	KB-3-1 cytotox inconclusive, MCF10A rereplic 4.6µM, SW480 rerep inconclusive, KB-V1 cytotox 21µM
C/C(Cl)=C\Cn1c(Nc2ccccc2)nc2c1c(=O)n(C)c(=O)n2C	ELG1 DNA repair 11µM
O=C(CCN1C(=O)/C(=C\c2ccccc2Cl)SC1=S)N1CCN(c2ccccc2)CC1	KB-3-1 cytotox inconclusive, MCF10A rereplic 6.51µM, KB-V1 cytotox inconclusive
O=C(Nc1ccccc1F)C(=Cc1sc(N2CCOCC2)nc1-c1ccccc1)C(=O)Nc1ccccc1F	MCF10A rereplic 3.26µM, ELG1 DNA repair 8.2µM, SW480 rerep inconclusive
CCCNC(=O)c1ccc2c(c1)sc1nc(-c3ccc(C)cc3)cn12	none (no result: MCF10A rereplic, ELG1 DNA repair, SW480 rerep)
Cc1ncoc1C(=O)Nc1ccc(Oc2ccccc2)cc1	ELG1 DNA repair inconclusive, KB-V1 cytotox 18µM
C=C1CC2(OC1=O)c1ccccc1CCc1ccccc12	KB-3-1 cytotox inconclusive, MCF10A rereplic 2.91µM, SW480 rerep 4.11µM (no result: ELG1 DNA repair)
CNC(=S)N(CCc1c(C)[nH]c2ccc(Cl)cc12)Cc1cc(OC)c(OC)c(OC)c1	KB-3-1 cytotox inconclusive, MCF10A rereplic inconclusive, ELG1 DNA repair inconclusive, SW480 rerep 26µM, KB-V1 cytotox inconclusive
CC(C)(C)C1CCc2onc(C(=O)Nc3ccc4c(c3)OCO4)c2C1 (stereo unspecified)	MCF10A rereplic inconclusive
CCCN(CCC)CCNC(=O)c1cc2c(=O)n(C)c3ccccc3c2n1C	MCF10A rereplic inconclusive, ELG1 DNA repair inconclusive
COc1cc(OC)c(OC)cc1/C=C/c1cc(C(F)(F)F)[nH]c(=O)n1	KB-3-1 cytotox inconclusive, MCF10A rereplic 23µM, SW480 rerep 18µM
O=[N+]([O-])c1ccc(COc2cccnc2)cc1	none
COc1cc(Cn2c3ccc(NC(=O)NCc4ccc(F)cc4)cc3c(=O)n2C)ccc1F	KB-3-1 cytotox 9.2µM (no result: MCF10A rereplic, ELG1 DNA repair, SW480 rerep)
CC(/C=N/n1c(-c2cccnc2)n[nH]c1=S)=C\c1ccccc1	ELG1 DNA repair inconclusive, KB-V1 cytotox 16µM
COc1ccc(Nc2ncc(C(=O)N3CCN(c4ccc(OC)cc4)CC3)c3ccccc23)cc1	KB-V1 cytotox inconclusive (no result: MCF10A rereplic, ELG1 DNA repair, SW480 rerep)
Cc1ccc(OCCNC(=O)C(=O)NCc2ccco2)cc1	KB-3-1 cytotox inconclusive, MCF10A rereplic 1.6µM, SW480 rerep 10µM, KB-V1 cytotox inconclusive
CCSC1=N/C(=C\c2cccnc2)C(=O)N1c1ccccc1	MCF10A rereplic inconclusive, SW480 rerep inconclusive, KB-V1 cytotox 18µM
COc1ccc(C(=O)Nc2ccc3c(c2)OCCO3)cc1	MCF10A rereplic inconclusive, ELG1 DNA repair inconclusive, SW480 rerep 7.31µM, KB-V1 cytotox inconclusive
O=C(Nc1ccccc1OC(F)F)C1CCCN1C(=O)c1cccs1 (stereo unspecified)	none
CN(CCO)c1nc(N)c(C#N)c(CC#N)c1C#N	KB-3-1 cytotox inconclusive
